Source: ChEMBL document CHEMBL4888484, “Replenishing the malaria drug discovery pipeline: Screening and hit evaluation of the MMV Hit Generation Library 1 (HGL1) against asexual blood stage Plasmodium falciparum ,using a nano luciferase reporter read-out” (2022)
The campaign covered roughly 4,800 compounds. About 420 (8.8%) showed an effect of 50% or more. This is one part of a sample in which strong results are shown more often than they occur.

tested on: Plasmodium falciparum; experiment: Confirmatory screen in NF54 nanoGlo assay, in single point, at 2uM, 72h; type: functional, Erythrocyte; conditions: timepoint 72 hour

SMILES | % Inhibition
c1ccc(Nc2nc(-c3ccccc3)cc(-c3ccccc3)n2)cc1 | 3%
COc1ccc([C@@H]2CN(S(=O)(=O)c3ccc(OC)cc3)CCN2C)cc1 | 1%
Cc1nc(-c2ccc(N3CCC(NCCCn4ccnc4)CC3)cc2)cs1 | 12%
COC1CCCC1NC(=O)Nc1ncc(Br)cc1C (configuration not stated) | 74%
COc1cc(Cl)c(C)cc1NC(=O)c1nc2cc(C)c(C)cc2n(C)c1=O | -3%
CCOC(=O)c1ncn(C2CCCCC2)c1N | 1%
COc1cc(OC)c(NC(=O)COc2ccccc2-c2nc3ccccc3s2)cc1Cl | 0%
COc1ccc(-n2ncc3c(NCCNC(=O)c4ccccc4Cl)nc(C)nc32)cc1 | -12%
C[C@H]1CCN(c2nc(-c3ccccn3)nc3c2CCC3)C1 | 91%
COc1cccc(Cn2c(=O)c3sccc3n(CC(=O)Nc3ccc4c(c3)OCO4)c2=O)c1 | 10%
COc1ccc(OC)c(NC(=O)CN2CCc3[nH]c4ccc(F)cc4c(=O)c3C2)c1 | 72%
c1cn(CCCOc2ccc3c(c2)OCO3)nn1 | 3%
Cc1cc(-n2c(C)cc(C(=O)Cn3c(C(F)(F)F)ccc(C(N)=O)c3=O)c2C)no1 | 25%
Cn1c(-c2ccccc2)cn2cc(-c3ccc(F)cc3)nc12 | 1%
CCN(CC)c1ccc(C(=O)Nc2ccc3nc(N4CCCC4)cc(C)c3c2)cc1 | 85%
Oc1c(-n2cncn2)cnc2ncnn12 | -7%
CC1(C)Oc2cc(S(=O)(=O)NC3CCCCC3)ccc2NC1=O | -14%
Oc1ccc(-c2ncc3n2CCCC3)cc1 | 4%
COC(c1ccc(-c2ccc(OC3CC3)cc2)cc1)C(C)N (configuration not stated) | -3%

SMILES | % Inhibition
Cc1nn2c(C(F)F)cc(-c3ccc4c(c3)OCO4)nc2c1Cl | -5%
Cc1oc(C(=O)N2CC3(CCCC3)c3ccccc32)cc1S(=O)(=O)N(C)C | 4%
CC(C)C(NC(=O)COc1ccccc1)C(=O)NCC(c1ccccc1Cl)c1c[nH]c2ccccc12 (configuration not stated) | 69%
O=C(Nc1nc2ccccc2[nH]1)C1CCN(c2cc3c(nn2)CCC3)CC1 | 5%
Cn1c(-c2ccc(Br)cc2)c[n+](CC(=O)c2ccc(Br)cc2)c1N | -8%
Cc1nc(N2CCC(c3nc(-c4ccccc4)no3)CC2)c2c(C)noc2n1 | 54%
c1ccc(C2=NN(c3ccc(-c4cc(-c5ccccc5)[n+](-c5ccccc5)c(-c5ccccc5)c4)cc3)[C@H](c3ccccc3)C2)cc1 | 94%
COc1ccc(CCc2n[nH]c(NC(=O)CCc3c[nH]c4ccccc34)n2)cc1OC | 14%
O=C1CC(C(=O)N2CCCCC2c2nc(-c3ccccc3)c[nH]2)CN1 (configuration not stated) | 3%
COc1c(Cl)cc(Cl)cc1CNC(C)C | 4%
C#CCN(C(=O)c1cnn(CC(C)C)c1C(F)F)c1nccs1 | -1%
CCOc1cc(N2CCOCC2)c(OCC)cc1NC(=O)c1ccc(C)c(NC(=O)c2ccco2)c1 | 22%
Cc1cc2nc(C)c(=O)n(Cc3ccc(C(=O)NCCN4CCCC[C@@H]4C)cc3)c2cc1C | 17%
O[C@@H](CNCc1ccsc1C(F)(F)F)c1cc(Cl)c2c(c1)OCCO2 | 32%
Cc1ccc(CC[C@H]2Nc3ccccc3C(c3ccccc3)(c3ccccc3)O2)o1 | 74%
O=C(CN1CCC[C@H]1C1CCCC1)NCC1CCCCC1 | 27%
COC(=O)CN(C(C)C)S(=O)(=O)c1cc(Cl)cc(Cl)c1 | 3%
CCn1cnc2c(N3CCC[C@H](c4ccncc4)C3)ncnc21 | 68%
